Results taken from PubChem BioAssay (NCI).
About 83,000 compounds went through this panel and 20% of them were active in at least one assay; those are over-represented in the sample as a whole.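 Plates (96-well) were seeded with cells, treated with compound at one concentration, and incubated for 48 hours before percent growth was determined.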 Values without a mark were called inactive. The source made the active and inactive calls. Rule for the calls: active = growth percent below 10; inactive = the rest.

Key:
Assay in all cases: NCI-60 one-dose screen, 48 h (100 = growth as untreated, 0 = no growth, -100 = all killed)
Conditions in all cases: 10 µM unless noted
T-47D breast = test system: T-47D breast
BT-549 breast = test system: BT-549 breast
MDA-MB-435 melanoma = test system: MDA-MB-435 melanoma
SW-620 colon = test system: SW-620 colon
MCF7 breast = test system: MCF7 breast
HCT-116 colon = test system: HCT-116 colon
HCC-2998 colon = test system: HCC-2998 colon
KM12 colon = test system: KM12 colon

SMILES	growth (T-47D breast)	growth (BT-549 breast)	growth (MDA-MB-435 melanoma)	growth (SW-620 colon)	growth (MCF7 breast)	growth (HCT-116 colon)	growth (HCC-2998 colon)	growth (KM12 colon)
N#CC1=C(N)Oc2c(sc3c(F)cccc23)C1c1ccc([N+](=O)[O-])cc1 (stereo not given)	-3.63% (active)	-48.3% (active)	-28.7% (active)	-33.7% (active)	-18.1% (active)	-84.8% (active)	-40.8% (active)	-32.4% (active)
COc1ccc(C2CC(c3ccccc3)=NN2C(=O)c2cc(OC)c(OC)c(OC)c2)cc1O (stereo not given)	70.9%	39.7%	-7.61% (active)	32.1%	20.3%	13.8%	-1.27% (active)	26.3%
CCCCC#Cc1c(I)n(C2OC(CO[Si](C)(C)C(C)(C)C)C3OC(C)(C)OC32)c(=O)n(C(=O)c2ccccc2)c1=O (stereo not given)	-10.1% (active)	27.5%	44.8%	-49.2% (active)	28.9%	14.7%	-9.34% (active)	71.7%
c1cc(OCCN2CCCC2)ccc1CNc1ccc2nc(CCC3CCCCC3)[nH]c2c1	-11.5% (active)	82.5%	-50.7% (active)	8.87% (active)	3.44% (active)	15.3%	19.7%	52.5%
COc1cc(/C=N/NC(=O)c2ccc(-n3cc(-c4ccccc4)nn3)cc2)cc(OC)c1OC	59.8%	53.8%	33.1%	64.8%	14.1%	89.5%	84.3%	53.1%
O=C(NCCCCO)c1cncnc1Nc1ccc2c(ccn2Cc2cccc(F)c2)c1	83.3%	88.6%	92.1%	105%	96.8%	91.5%	93.4%	97.4%
C=CC(=O)Nc1cccc(Oc2nccc(Nc3nnc(-c4ccc(Br)cc4)s3)n2)c1	82.1%	109%	94.3%	96%	70.8%	98.9%	114%	100%
CCN1C(=O)N(CC)C2C1NN=c1s/c(=C\c3ccc(OC)cc3)c(=O)n12 (stereo not given)	57.3%	9.76% (active)	-23.7% (active)	22.8%	14.4%	9.53% (active)	15.4%	10.5%
Clc1ccc(-c2nc(C(Cl)Cl)nc3cc(-c4ccccc4)nn23)cc1	55.3%	89%	37.9%	-5.43% (active)	24.8%	23.1%	-53.7% (active)	3.35% (active)
C=C1C(=O)O[C@H]2[C@H]1CC/C(COC(=O)NCc1ccc(Cn3c(=O)sn(-c4ccc(I)cc4)c3=O)cc1)=C\CC[C@@]1(C)O[C@@H]21	45.2%	74.5%	80.9%	3.86% (active)	38.6%	28.3%	105%	98.4%
Nc1cccc(-c2ccc(COc3ccc(CC4SC(=O)NC4=O)cc3)cc2)c1 (stereo not given)	50.3%	58.7%	-17.7% (active)	34.2%	37.7%	32.1%	87.4%	33.3%
O=C(/C=C/c1ccccc1)N(C1CCCCC1)C1CCCCC1	69.2%	77.3%	99%	92.4%	88.4%	57.6%	92.4%	95.1%
O=C(C1=Cc2cc3ccccc3n2Cc2cnnn21)c1ccc(F)cc1	95%	94.9%	97.5%	108%	94%	97.9%	110%	90.8%
COC(=O)c1c(C)nc(C)c2c1C(=O)C=C(NCc1ccccc1)C2=O	82.2%	90%	103%	106%	76%	76%	96.2%	83%
C=C(C)[C@@H]1CC[C@]2(CO)CC[C@]3(C)[C@H](CC[C@@H]4[C@@](C)(CCCN)[C@H](C(=C)C)CC[C@]43C)[C@@H]12	-40.5% (active)	-92.8% (active)	-97% (active)	-89.5% (active)	-89.3% (active)	-88.3% (active)	-80.1% (active)	-79.6% (active)
